Measured values from PubChem BioAssay AID651657 (Broad Institute, 2012).
Potency and affinity values are given separately. Values without a mark were called inactive.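 The calls were made as follows: active = signal falls, with fitted half-maximal concentration at most twice the top valid dose tested; inconclusive = flat curve with partial signal loss, or poor curve fit; inactive = the rest, including signal rising instead.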

molecular target: DNA repair and recombination protein RAD54-like (Homo sapiens) (UniProt Q92698); assay: inhibitors of human RAD54 branch migration, confirmation, biochemical, fluorescence, cherry-picked samples, dose series (AID 651657); conditions: FAM/BHQ fluorescence, 60 min; series mostly up to 50 µM; activity change, negative = inhibition: at the top concentration
Sequence (Q92698 whole entry, looked up): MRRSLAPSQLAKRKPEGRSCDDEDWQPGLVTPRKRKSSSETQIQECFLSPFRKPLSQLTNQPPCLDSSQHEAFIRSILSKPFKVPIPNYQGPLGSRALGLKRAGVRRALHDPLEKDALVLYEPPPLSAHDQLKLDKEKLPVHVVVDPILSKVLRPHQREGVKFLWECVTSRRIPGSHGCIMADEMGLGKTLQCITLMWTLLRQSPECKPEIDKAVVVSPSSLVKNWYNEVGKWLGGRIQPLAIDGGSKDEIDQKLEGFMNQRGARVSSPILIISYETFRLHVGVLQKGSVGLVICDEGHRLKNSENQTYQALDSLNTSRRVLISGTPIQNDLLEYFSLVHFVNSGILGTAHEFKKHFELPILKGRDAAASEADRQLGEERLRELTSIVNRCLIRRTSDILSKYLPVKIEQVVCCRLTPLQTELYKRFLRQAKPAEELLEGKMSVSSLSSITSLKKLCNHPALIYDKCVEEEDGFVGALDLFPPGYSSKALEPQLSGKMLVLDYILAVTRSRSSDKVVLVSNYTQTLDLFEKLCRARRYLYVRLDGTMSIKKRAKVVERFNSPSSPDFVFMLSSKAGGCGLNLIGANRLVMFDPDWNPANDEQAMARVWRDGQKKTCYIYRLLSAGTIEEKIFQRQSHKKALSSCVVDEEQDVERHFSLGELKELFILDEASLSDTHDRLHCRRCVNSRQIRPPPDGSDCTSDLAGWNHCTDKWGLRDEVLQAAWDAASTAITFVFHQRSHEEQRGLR

| Structure (SMILES) | activity change, negative = inhibition |
| --- | --- |
| CCN1CCN(c2ccc(N)c(C)c2)CC1 | -10.9% |
| Nc1ccc(CCN2CCCC2)cc1 | -2.84% |
| Nc1ccnn1C1CCNCC1 | 0.708% |
